GPR32 ag: activates human resolvin D1 receptor GPR32; activation, % at 76.9 µM; CHO-K1 GPR32 beta-arrestin PathHunter luminescence, 90 min; zero percent set by DMSO-only wells; 48,000 tested, 2.5% active; AID 1346428; O75388;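 active means activation of at least 60% and not above a set upper limit, about 1 call in 100 departs from these limits; inconclusive means activation of 40% to 60%, or above that upper limit; inactive means activation under 40%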
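Readings come from a cell-based beta-arrestin complementation format: CHO-K1 GPR32 stable cells (2,500/well) treated 90 min with compounds, then beta-Gal substrate added for 1 h before chemiluminescence imaging.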
HTT promoter inh: HTT promoter inhibition | HEK293 HTT promoter firefly luciferase reporter, 24 h | Potency, µM (titrated, usually from 57.5 µM), most hits filed as inhibitors | 48,000 tested, 0.93% active | AID 1508623; further: nearly all actives have a fitted effect of over 50% in size
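Firefly luciferase readout (Dual-Glo, 10 min RT) after 24 h, 37 °C compound exposure (final up to 57.5 uM) of HEK293 reporter cells cultured 24 h beforehand; PTC124 at 50 uM final as control inhibitor; activity scaled vehicle 0%, zero RLU -100%.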
NTMT1 inh: inhibitors of human N-terminal methyltransferase NTMT1; 59,000 tested, 2.5% active; NTMT1 MTase-Glo SAH luminescence, purified enzyme; Potency, µM (series often up to 114 µM), hits mostly inhibitors; further: nearly all actives have a fitted effect of over 65% in size
FH mod: Identification of activators of human fumarate hydratase by quantitative high-throughput screening; FH coupled MDH/diaphorase resazurin fluorescence, 15 min; Potency, µM (highest dose often 79.9 µM), hits mostly inhibitors; 54,000 tested, 0.22% active; AID 1347055, 2019; further: the screen sought activators but most active calls are inhibition curves; nearly all actives have a fitted effect of over 45% in size
Target sequence (P07954 whole entry, looked up): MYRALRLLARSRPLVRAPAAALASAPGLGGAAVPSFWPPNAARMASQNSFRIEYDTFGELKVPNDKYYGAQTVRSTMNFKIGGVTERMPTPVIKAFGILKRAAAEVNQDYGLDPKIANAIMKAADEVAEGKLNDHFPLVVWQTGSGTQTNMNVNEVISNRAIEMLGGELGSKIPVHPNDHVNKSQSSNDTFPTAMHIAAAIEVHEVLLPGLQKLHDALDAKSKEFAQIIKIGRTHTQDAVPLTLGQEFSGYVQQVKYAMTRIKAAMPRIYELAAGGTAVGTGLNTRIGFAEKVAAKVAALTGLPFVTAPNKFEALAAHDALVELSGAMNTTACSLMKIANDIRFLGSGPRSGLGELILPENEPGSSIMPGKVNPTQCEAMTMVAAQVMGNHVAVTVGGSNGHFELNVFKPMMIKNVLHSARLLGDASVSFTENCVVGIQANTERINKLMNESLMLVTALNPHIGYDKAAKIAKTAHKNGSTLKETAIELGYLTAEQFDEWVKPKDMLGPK
HTT-AS promoter: activators of huntingtin-antisense promoter activity; 48,000 tested, 0.24% active; HEK293 HTT-AS promoter firefly luciferase reporter, 24 h; response scale: percent change from vehicle, -100% = no light; Potency, µM (series often up to 57.5 µM), hits mostly activators; further: nearly all actives have a fitted effect of over 55% in size
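HEK293 cells carrying firefly luciferase reporters were seeded at 2,500 per well in Opti-MEM and cultured for 24 h. They were then treated with compounds at up to 57.5 uM final for 24 h at 37 degrees C before Dual-Glo luminescence readout.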
GALC G270D act: raises human GALC G270D mutant activity in cells | 145M-Twi-hGALC-G270D cells (Twitcher mouse brain line with human GALC G270D), HMU-beta-Gal fluorescence, 48 h | Potency, µM (series often up to 57.5 µM), hits mostly activators | 45,000 tested, 0.1% active; further: nearly all actives have a fitted effect of over 65% in size
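Mutant human GALC (G270D), stably expressed in a Twitcher mouse brain cell line lacking endogenous GALC, is measured in live-treated cells via 6-hexadecanoylamino-4-methylumbelliferyl-β-galactoside hydrolysis (0.1 mM final, pH 5.2) with fluorescent detection.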
A number is an active result; . = inactive; ? = inconclusive; / = no result given; ! = not active in a repeat; [ ] = remark or other dose. Compounds with a hit are over-represented: about 4.7% of the library has one in this group of screens. Unless noted, the call rests on the fitted dose curve; in most records, active means well fitted curve in the direction sought with a large enough effect; inconclusive means small, poorly fitted or top-dose-only effect, or another doubt; inactive means no such curve, though single readings can be large; an effect the other way counts as inactive or inconclusive.

SMILES	GPR32 ag	HTT promoter inh	NTMT1 inh	FH mod	HTT-AS promoter	GALC G270D act
COc1ccc(CCNC(=O)c2c[nH]n3c(=O)c(Cc4ccccc4Cl)c(C)nc23)cc1OC	.	?	.	18µM	.	.
Cc1cccc(C(=O)Nc2nc3c(s2)CCCC3)c1	.	.	?	.	?	.
COc1ccc2c(c1)Oc1nc(-c3ccc(C)cc3)nc(SCC(=O)Nc3cccc(C(=O)O)c3)c1C2	/	/	22µM	/	/	/
Cc1ccc(C(=O)/C=C/c2cn(CC(O)CN3CCCCCC3)c3ccccc23)cc1 (stereo not given)	.	.	?	.	.	.
CCCCCC(=O)Nc1ccc(NC(=O)c2cc3ccccc3o2)c(OC)c1	121	.	.	.	.	.
CCc1cccc2sc(N3CCN(C(=O)C4CC4)CC3)nc12	.	?	.	?	.	.
O=C(CCCCCCC(=O)Nc1ccc([C@H]2O[C@@H](CSc3nc(-c4ccccc4)c(-c4ccccc4)o3)C[C@@H](c3ccc(CO)cc3)O2)cc1)NO	/	.	42.9µM!	.	.	/
CC(C)(C)c1ccc(CSc2nc3ncc(Br)cc3[nH]2)cc1	/	/	.	/	/	/
c1cncc(CNc2ncnc3ccc(-c4ccco4)cc23)c1	/	/	.	/	/	/
COc1cc(-c2nc3nc[nH]n3c2Nc2ccc(C(C)C)cc2)ccc1O	.	.	44.7µM	.	.	.
Cc1ccnc(NC(c2cccc(O)c2)c2ccc3ccc(C)nc3c2O)c1 (stereo not given)	.	.	.	.	.	.
Nc1ncnc2c1ncn2[C@@H]1O[C@H](CN[S+](=O)([O-])NC(=O)c2cccc(-c3noc(-c4ccccc4F)n3)c2)[C@@H](O)[C@H]1O	/	/	0.89µM	/	/	/
CCOc1ccc(CCNC(=O)CCCc2cc(-c3ccc(OCC)cc3)on2)cc1	.	0.32µM	.	.	.	.
CCC[C@@H]1O[C@@H]2C[C@H]3[C@@H]4CCC5=CC(=O)C=C[C@]5(C)[C@H]4[C@@H](O)C[C@]3(C)[C@]2(C(=O)CO)O1	/	/	.	.	/	/
COCCCNc1nc(NCc2ccc(C)cc2)c2cnn(C)c2n1	69	?	.	.	.	.
O=C(c1ccc(F)cc1)N1CCC(c2nc3ccccc3s2)CC1	64	?	.	.	.[11.5 µM]	.
CCOC(=O)c1c(Nc2ccc(O)cc2)nnc(-c2ccccc2)c1-c1ccccc1	66	.	.	.	.	.
COc1cc(OC)c(NC(=O)CC(C)S(=O)(=O)c2ccc3c(c2)NC(=O)CO3)cc1Cl (stereo not given)	73.4	.	.	.	.	.
C[N+](C)(C)CCOP(=O)(O)OP(=O)([O-])OC[C@H]1O[C@@H](n2ccc(N)nc2=O)[C@H](O)C1O (stereo not given in full)	/	/	/	.	/	/
CCOc1ccc(CCNC(=O)CSc2n[nH]c(-c3ccccc3)n2)cc1OCC	.	.	.	6.3µM	.	.
CCCCCCCC(=O)[O-].CCCCCCCC(=O)[O-].[Zn+2]	.	.	20µM	.	.	.
Fc1ccc(-n2ncc3c(NCCCc4ccccc4)ncnc32)cc1	.	.	.	.	8.91µM	.
CC1=NN(c2ccc(C(=O)O)cc2)C(=O)/C1=C/c1ccc(-c2cc(C)c(C)cc2[N+](=O)[O-])o1	/	/	50µM	/	/	/
CN(C)C(=O)c1cc2cnc(Nc3ccc(N4CCNCC4)cn3)nc2n1C1CCCC1	/	/	.	.	/	/
COc1ccc(OC)c(CCNC(=O)CS(=O)(=O)Cc2nc(-c3cccc(Cl)c3)oc2C)c1	88.0	.	.	.	.	.
SMILES	GPR32 ag	HTT promoter inh	NTMT1 inh	FH mod	HTT-AS promoter	GALC G270D act
CCCCN(C)CC(O)Cn1cc(/C=C/C(=O)c2ccc(OC)c(OC)c2)c2ccccc21 (stereo not given)	.	.	?	.	.	32µM
Cc1ccc2[nH]c(=O)c3cc(C(=O)NCc4cccc(Cl)c4)sc3c2c1	.	.	?	?	.	.
COc1ccccc1C(=O)Nc1nnc(SCc2cc(=O)n3ccc(C)cc3n2)s1	.	.	.	1.1µM	.	.
CC1CCN(S(=O)(=O)c2nnc(NC(=O)c3cccc(F)c3)s2)CC1	.	.	.	.	.	.
CNS(=O)(=O)c1ccccc1Nc1nc(Nc2ccc(N3CCN(C)CC3)cc2OC)ncc1Br	/	/	?	.	/	/
COc1ccc(Nc2ncnc3c2nc2n3CCCC2)cc1Cl	.	.	?	.	?	.
NC1CCC(Nc2nc(Nc3ccc(C(=O)N4CCCCC4)cc3)c3ncn(-c4cccc(F)c4)c3n2)CC1 (stereo not given)	/	.	40µM	.	?	/
Cc1cccc(N2CCN(C(=O)Nc3ccc(F)cc3)CC2C)c1 (stereo not given)	63	.	.	.	.	.
N#C/C(=C\c1ccc(O)c(O)c1)C(=O)NCCCNC(=O)/C(C#N)=C/c1ccc(O)c(O)c1	.	/	1.3µM	?	/	/
CCCNC(=O)c1ccc2c(c1)sc1nc(-c3ccc(C)cc3)cn12	.	.	.	.	?	.
O=C(CSc1nc2cc3ccccc3cc2[nH]1)Nc1cccc(C(F)(F)F)c1	94	.	.	.	.[11.5 µM]	.
Cc1nc2cc(-c3cccc(F)c3)nn2c(C)c1CCC(=O)Nc1ccccc1C(N)=O	.	2.2µM	?	.	.	.
O=c1c2oc3ccccc3c2n(Cc2ccccc2)c(=O)n1Cc1ccco1	.	.	89µM	.	.	.
O=C(CSc1cn(CCNC(=O)c2ccccc2F)c2ccccc12)Nc1ccc(F)cc1	91.1	.	.	.	.	.
CC1CCC(n2c3cnccc3c3cnc(Nc4ccc5c(n4)CCN(C(=O)CO)C5)nc32)CC1 (stereo not given)	/	/	.	.	/	/
CC#CC(=O)N1CC[C@@H](n2c(=O)n(-c3ccc(Oc4ccccc4)cc3)c3c(N)ncnc32)C1	/	/	71µM	/	/	/
CN1C(=O)c2ccccc2Sc2ccc(NC(=O)N3CCN(c4ccccc4F)CC3)cc21	.	.	?	.	.	.
CC[C@@H]1C[C@]1(NC(=O)[C@@H]1C[C@@H]2CN1C(=O)[C@H](C(C)(C)C)NC(=O)OCC(C)(C)CCCCc1cccc3c1CN(C3)C(=O)O2)C(=O)NS(=O)(=O)C1CC1	/	/	.	.	/	/
Nc1cccc(CNc2ccc(S(=O)(=O)Nc3nccs3)cc2)c1O	/	/	.	/	/	/
CCOC(=O)c1cnc2ccc(C)cc2c1NCCc1ccc(OC)c(OC)c1	.	.	.	.	.	.
COc1ccccc1NC(=O)c1ccc2ccccc2c1	/	/	.	/	/	/
CCc1ccc(CNC(=O)c2ccc(-c3nc(CS(=O)(=O)c4ccccc4)c(C)o3)cc2)cc1	84	/	/	/	/	/
COc1ccc(CCO[C@@H]2O[C@H](CO[C@@H]3OC[C@H](O)[C@H](O)[C@H]3O)[C@@H](O)[C@H](O)[C@H]2O)cc1	/	/	?	.	/	/
O=S(=O)(Nc1c(F)cccc1F)c1ccc2c(c1)OCCO2	.	.	.	.	.	.
CC(C)C[C@H](N)c1nnc(SCc2ccc(Cl)cc2Cl)o1	77	.	.	.	.	.
Cc1c(-c2ccc3c(c2)OCO3)oc2ccc(C(O)C(C)O)cc12 (stereo not given)	/	/	.	.	/	/

High-throughput results as filed in PubChem.
